ChEMBL document CHEMBL1961873, “Compounds: GSK PKIS; Assays: Nanosyn kinase panel” (2012)

Each molecule was assayed against T1, Tyrosine-protein kinase Mer (Homo sapiens) (UniProt Q12866). Conditions: at 1 µM.
T1 sequence (whole entry): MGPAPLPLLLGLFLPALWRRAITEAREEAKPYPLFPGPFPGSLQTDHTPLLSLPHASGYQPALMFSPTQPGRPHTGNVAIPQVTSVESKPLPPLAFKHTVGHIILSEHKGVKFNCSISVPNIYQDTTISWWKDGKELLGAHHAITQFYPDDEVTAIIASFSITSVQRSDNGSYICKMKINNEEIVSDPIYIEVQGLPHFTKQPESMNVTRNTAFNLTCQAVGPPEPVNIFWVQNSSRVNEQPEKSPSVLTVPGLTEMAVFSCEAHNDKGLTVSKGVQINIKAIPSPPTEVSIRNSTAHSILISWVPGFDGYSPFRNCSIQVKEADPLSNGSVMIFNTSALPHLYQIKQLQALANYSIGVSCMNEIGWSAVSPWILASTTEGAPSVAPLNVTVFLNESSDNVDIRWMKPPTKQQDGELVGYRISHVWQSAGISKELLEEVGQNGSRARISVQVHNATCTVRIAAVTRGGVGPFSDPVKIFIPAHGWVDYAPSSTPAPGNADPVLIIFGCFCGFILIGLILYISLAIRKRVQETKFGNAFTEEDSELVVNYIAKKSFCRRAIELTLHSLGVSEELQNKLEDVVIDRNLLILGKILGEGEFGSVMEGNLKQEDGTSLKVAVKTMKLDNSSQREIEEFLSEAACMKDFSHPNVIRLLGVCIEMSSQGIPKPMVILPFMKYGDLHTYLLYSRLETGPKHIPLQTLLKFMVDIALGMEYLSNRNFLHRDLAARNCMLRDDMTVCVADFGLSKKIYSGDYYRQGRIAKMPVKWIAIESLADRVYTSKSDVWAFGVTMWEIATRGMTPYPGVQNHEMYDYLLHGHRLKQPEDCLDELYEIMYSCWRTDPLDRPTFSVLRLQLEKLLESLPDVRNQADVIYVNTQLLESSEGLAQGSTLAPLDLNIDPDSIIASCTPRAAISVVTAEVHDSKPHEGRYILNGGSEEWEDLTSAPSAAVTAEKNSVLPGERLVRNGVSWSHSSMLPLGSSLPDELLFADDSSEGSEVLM

SMILES | inhibition
FC(F)(F)c1cccc(-c2nn3ncccc3c2-c2ccnc(Nc3ccc4c(c3)OCCO4)n2)c1 | 40%
O=C(Nc1n[nH]c2cc(-c3ccc(F)cc3)ccc12)C1CC1 | 2.68%
CN1CCC(n2cnc(-c3ccc(F)cc3)c2-c2ccnc(N)n2)CC1 | 6.73%
COc1ccc(-c2cc(-c3c[nH]nc3-c3ccccn3)ccn2)cc1 | 2.69%
COc1ccc(CNC(=O)c2ccc(-c3cc(-c4nnc(C)o4)ccc3C)cc2)cc1 | 3.49%
CCN(CC)S(=O)(=O)c1ccc(OC)c(Nc2ncc(-c3ccccc3)o2)c1 | 2.09%
CCOc1ccc2c(-c3ccnc(Nc4cccc(C(F)(F)F)c4)n3)cnn2n1 | 3.35%
COc1cccc(-c2c[nH]c3c(N/N=C/c4ccncc4)ncnc23)c1 | 15.7%
COc1cccc(-n2ncc3c(N/N=C/c4ccc(F)cc4)ncnc32)c1 | 5.19%
NS(=O)(=O)c1ccc(N/N=C2\C(=O)Nc3ccc4ncccc4c32)cc1 | 17.5%
Nc1nc(-c2ccc(F)cc2)c(-c2ccc3ncccc3n2)s1 | 5.56%
CNC(=O)c1cncc(/C=C/c2ccccc2Cl)c1 | 2.42%
COc1cc2c(cc1Nc1nc(Nc3ccsc3C(N)=O)c3cc[nH]c3n1)N(C(=O)CN(C)C)CCC2(C)C | 16.1%
Fc1cccc(COc2ccc(Nc3ncnc4sc(-c5ccco5)cc34)cc2Cl)c1 | 3.51%
COc1ccc2[nH]c3c4[nH]c5ccc(OC)cc5c4c4c(c3c2c1)C(=O)NC4=O | 50.1%
CNC(=O)c1cc(-c2ccc(F)cc2)cc(-c2ccc(S(=O)(=O)N3CCCC3)cc2)c1N | 2.3%
Nc1nc(-c2cccc(Cl)c2)c(-c2ccc3ncccc3n2)s1 | 7.21%

SMILES | inhibition
CCn1c(-c2nonc2N)nc2c(C#CC(C)(C)O)nc(OC[C@H](N)c3ccccc3)cc21 | 3.59%
COc1cc(/C=N/Nc2ncnc3[nH]ncc23)ccc1O | 9.92%
CC(=O)Nc1cccc(C#Cc2cncnc2Nc2ccc(OCc3cccc(F)c3)c(Cl)c2)c1 | 2.65%
N#Cc1c(NC(=O)c2ccc(F)cc2)sc2c1CCCC2 | 0.78%
Cc1cccc(Nc2ncc(-c3ccccc3)o2)c1 | 2.26%
O=C(O[C@H]1CN[C@H](C#Cc2cc3ncnc(Nc4ccc(Cc5ccccc5)cc4)c3s2)C1)N1CCOCC1 | 2.01%
COC(=O)c1sc(-n2cnc3cc(OC)c(OC)cc32)cc1OCc1ccccc1C(F)(F)F | 2.08%
CN1CCC(n2cnc(-c3ccc(F)cc3)c2-c2ccnc(Nc3ccccc3)n2)CC1 | 6.83%
CNC(=O)c1cccc(C#Cc2cncnc2Nc2ccc(OCc3cccc(F)c3)c(Cl)c2)c1 | 2.26%
CS(=O)(=O)CCNCc1ccc(-c2ccc3ncnc(Nc4ccc(OCc5ccccc5)c(C(F)(F)F)c4)c3c2)o1 | 1.81%
Nc1ncc(-c2cccc(S(N)(=O)=O)c2)c2scc(-c3ccc(F)c(Cl)c3)c12 | 10.6%
CC(C)(CO)CNC(=O)c1ccc2c(c1)/C(=N/Nc1ccc(S(N)(=O)=O)cc1)C(=O)N2 | 1.33%
CCCN1CCC(c2ccc(Nc3nc(Nc4cc(F)ccc4C(N)=O)c4cc[nH]c4n3)c(OC)c2)CC1 | 20%
CCn1c(-c2nonc2N)nc2cnc(Oc3cccc(NC(=O)c4ccc(N(C)C)cc4)c3)cc21 | 0.04%
Fc1ccc(-c2nn3ccccc3c2-c2ccncc2)cc1 | 2.6%
COc1ccc(-c2oc3ncnc(N)c3c2-c2ccc(NC(=O)Nc3cc(C(F)(F)F)ccc3F)cc2)cc1 | 66.5%

The molecules below were run against Hepatocyte growth factor receptor (Homo sapiens) (UniProt P08581). Conditions: at 0.1 µM.
Hepatocyte growth factor receptor (Homo sapiens), sequence (P08581 whole entry): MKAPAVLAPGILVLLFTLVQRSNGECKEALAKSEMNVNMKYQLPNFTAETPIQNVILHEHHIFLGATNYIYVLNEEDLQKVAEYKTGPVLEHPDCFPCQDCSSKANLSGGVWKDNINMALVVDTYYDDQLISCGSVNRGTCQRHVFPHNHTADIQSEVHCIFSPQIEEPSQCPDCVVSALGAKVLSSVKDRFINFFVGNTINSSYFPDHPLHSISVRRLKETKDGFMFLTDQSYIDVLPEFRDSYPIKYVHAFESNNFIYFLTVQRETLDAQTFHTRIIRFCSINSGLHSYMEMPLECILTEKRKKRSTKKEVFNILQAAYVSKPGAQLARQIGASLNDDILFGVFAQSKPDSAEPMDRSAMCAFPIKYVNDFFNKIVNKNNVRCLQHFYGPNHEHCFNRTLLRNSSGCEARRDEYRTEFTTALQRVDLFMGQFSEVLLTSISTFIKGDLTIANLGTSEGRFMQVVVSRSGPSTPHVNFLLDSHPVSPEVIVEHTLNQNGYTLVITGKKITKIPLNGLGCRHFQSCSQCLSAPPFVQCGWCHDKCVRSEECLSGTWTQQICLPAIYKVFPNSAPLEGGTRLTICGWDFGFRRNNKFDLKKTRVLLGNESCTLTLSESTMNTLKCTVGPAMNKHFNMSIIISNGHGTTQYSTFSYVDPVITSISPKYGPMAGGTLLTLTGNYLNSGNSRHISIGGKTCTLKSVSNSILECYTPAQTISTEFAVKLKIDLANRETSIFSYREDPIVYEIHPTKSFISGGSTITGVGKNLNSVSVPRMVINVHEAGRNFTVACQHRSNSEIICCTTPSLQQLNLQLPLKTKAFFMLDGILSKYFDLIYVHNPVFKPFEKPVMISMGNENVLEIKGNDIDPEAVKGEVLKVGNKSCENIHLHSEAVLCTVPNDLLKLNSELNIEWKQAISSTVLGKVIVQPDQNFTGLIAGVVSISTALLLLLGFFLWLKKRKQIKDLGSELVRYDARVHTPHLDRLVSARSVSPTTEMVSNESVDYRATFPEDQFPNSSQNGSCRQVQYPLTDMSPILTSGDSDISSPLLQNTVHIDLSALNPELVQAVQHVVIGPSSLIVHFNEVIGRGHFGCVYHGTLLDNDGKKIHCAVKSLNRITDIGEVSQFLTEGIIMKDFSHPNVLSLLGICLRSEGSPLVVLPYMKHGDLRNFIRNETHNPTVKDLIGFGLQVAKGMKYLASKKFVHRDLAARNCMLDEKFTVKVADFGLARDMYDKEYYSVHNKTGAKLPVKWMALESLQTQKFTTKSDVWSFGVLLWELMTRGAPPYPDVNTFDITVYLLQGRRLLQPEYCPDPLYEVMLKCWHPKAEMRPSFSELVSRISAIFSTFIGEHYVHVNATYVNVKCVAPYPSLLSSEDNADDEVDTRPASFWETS

SMILES | inhibition
FC(F)(F)c1cccc(-c2nn3ncccc3c2-c2ccnc(Nc3ccc4c(c3)OCCO4)n2)c1 | 7.83%
O=C(Nc1n[nH]c2cc(-c3ccc(F)cc3)ccc12)C1CC1 | 1.03%
CN1CCC(n2cnc(-c3ccc(F)cc3)c2-c2ccnc(N)n2)CC1 | 2.36%
COc1ccc(-c2cc(-c3c[nH]nc3-c3ccccn3)ccn2)cc1 | 8.94%
COc1ccc(CNC(=O)c2ccc(-c3cc(-c4nnc(C)o4)ccc3C)cc2)cc1 | 11.8%
CCN(CC)S(=O)(=O)c1ccc(OC)c(Nc2ncc(-c3ccccc3)o2)c1 | 3.7%
CCOc1ccc2c(-c3ccnc(Nc4cccc(C(F)(F)F)c4)n3)cnn2n1 | 3.01%
COc1cccc(-c2c[nH]c3c(N/N=C/c4ccncc4)ncnc23)c1 | 4.89%
COc1cccc(-n2ncc3c(N/N=C/c4ccc(F)cc4)ncnc32)c1 | 2.87%
NS(=O)(=O)c1ccc(N/N=C2\C(=O)Nc3ccc4ncccc4c32)cc1 | 4.71%
Nc1nc(-c2ccc(F)cc2)c(-c2ccc3ncccc3n2)s1 | 4.07%
CNC(=O)c1cncc(/C=C/c2ccccc2Cl)c1 | 3.72%
COc1cc2c(cc1Nc1nc(Nc3ccsc3C(N)=O)c3cc[nH]c3n1)N(C(=O)CN(C)C)CCC2(C)C | 5.6%
Fc1cccc(COc2ccc(Nc3ncnc4sc(-c5ccco5)cc34)cc2Cl)c1 | 3.09%
COc1ccc2[nH]c3c4[nH]c5ccc(OC)cc5c4c4c(c3c2c1)C(=O)NC4=O | 10.5%
CNC(=O)c1cc(-c2ccc(F)cc2)cc(-c2ccc(S(=O)(=O)N3CCCC3)cc2)c1N | 3.93%
Nc1nc(-c2cccc(Cl)c2)c(-c2ccc3ncccc3n2)s1 | 6.65%

SMILES | inhibition
CCn1c(-c2nonc2N)nc2c(C#CC(C)(C)O)nc(OC[C@H](N)c3ccccc3)cc21 | 6.32%
COc1cc(/C=N/Nc2ncnc3[nH]ncc23)ccc1O | 1.87%
CC(=O)Nc1cccc(C#Cc2cncnc2Nc2ccc(OCc3cccc(F)c3)c(Cl)c2)c1 | 4.11%
N#Cc1c(NC(=O)c2ccc(F)cc2)sc2c1CCCC2 | 1%
Cc1cccc(Nc2ncc(-c3ccccc3)o2)c1 | 3.88%
O=C(O[C@H]1CN[C@H](C#Cc2cc3ncnc(Nc4ccc(Cc5ccccc5)cc4)c3s2)C1)N1CCOCC1 | -1.3%
COC(=O)c1sc(-n2cnc3cc(OC)c(OC)cc32)cc1OCc1ccccc1C(F)(F)F | -0.86%
CN1CCC(n2cnc(-c3ccc(F)cc3)c2-c2ccnc(Nc3ccccc3)n2)CC1 | -0.26%
CNC(=O)c1cccc(C#Cc2cncnc2Nc2ccc(OCc3cccc(F)c3)c(Cl)c2)c1 | 3.13%
CS(=O)(=O)CCNCc1ccc(-c2ccc3ncnc(Nc4ccc(OCc5ccccc5)c(C(F)(F)F)c4)c3c2)o1 | 0.49%
Nc1ncc(-c2cccc(S(N)(=O)=O)c2)c2scc(-c3ccc(F)c(Cl)c3)c12 | 4.62%
CC(C)(CO)CNC(=O)c1ccc2c(c1)/C(=N/Nc1ccc(S(N)(=O)=O)cc1)C(=O)N2 | 9.65%
CCCN1CCC(c2ccc(Nc3nc(Nc4cc(F)ccc4C(N)=O)c4cc[nH]c4n3)c(OC)c2)CC1 | 8.25%
CCn1c(-c2nonc2N)nc2cnc(Oc3cccc(NC(=O)c4ccc(N(C)C)cc4)c3)cc21 | -1.57%
Fc1ccc(-c2nn3ccccc3c2-c2ccncc2)cc1 | -1.86%
COc1ccc(-c2oc3ncnc(N)c3c2-c2ccc(NC(=O)Nc3cc(C(F)(F)F)ccc3F)cc2)cc1 | 9.34%
